Experimental data: the supplement of paper PMC4022240
± gives the standard deviation.

Key:
Test in all cases: peptide microarray binding signal (635 nm), min-max normalized on array (fraction of array maximum); higher = stronger binding
Conditions in all cases: peptide region: H3 5-17
[1] = molecular target: T1, HaloTag-ATRX ADD domain (163-292)
T1 chain: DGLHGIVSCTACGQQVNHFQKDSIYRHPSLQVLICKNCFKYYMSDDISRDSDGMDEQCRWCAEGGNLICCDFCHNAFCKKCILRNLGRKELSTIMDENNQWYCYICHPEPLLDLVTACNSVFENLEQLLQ
Summary of the method: (§1)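 Arrays carried histone 13-mer peptide–cellulose conjugates printed in triplicate on nitrocellulose alongside a Cy3 tracer. After overnight blocking at 4°C, they were incubated for 1 h at 4°C with biotin-labelled HaloTag reader fusions (10 nM to 1 μM) plus streptavidin-Alexa Fluor 647, or with rabbit histone antibodies (1:10,000 to 1:2,000) plus anti-rabbit Alexa 647. Scanning on an Axon GenePix 4000B used 635 nm for signal and 532 nm for misprints. The binding signal reported is each triplicate's mean spot intensity after per-library min-max scaling.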

[2] = molecular target: HaloTag-ING2 PHD (mouse Ing2 200-280)
Summary of the method: as §1

[3] = molecular target: anti-H3K4me3 antibody ab8580
Summary of the method: as §1

[4] = molecular target: anti-H3K9me3 antibody ab8898
Summary of the method: as §1

[5] = peptide modifications: H3R8me2a H3S10ph, binder concentration: 1:2,000 dilution
[6] = peptide modifications: H3R8me2a H3S10ph, binder concentration: 1:10,000 dilution
[7] = peptide modifications: H3R8me1, binder concentration: 1:2,000 dilution
[8] = peptide modifications: H3R8me1, binder concentration: 1:10,000 dilution
[9] = peptide modifications: H3R8cit H3T11ph, binder concentration: 1:2,000 dilution
[10] = peptide modifications: H3R8cit H3T11ph, binder concentration: 1:10,000 dilution
[11] = peptide modifications: H3R8cit, binder concentration: 1:2,000 dilution
[12] = peptide modifications: H3R8cit, binder concentration: 1:10,000 dilution
[13] = peptide modifications: H3R8cit H3S10ph, binder concentration: 1:2,000 dilution
[14] = peptide modifications: H3R8cit H3S10ph, binder concentration: 1:10,000 dilution

B1: H3 5-17 Q T A Rme2a K Sph T G G K A P R (peptide)
chain: QTARKSTGGKAPR
peptide microarray binding signal ([1]; peptide modifications: H3R8me2a H3S10ph, binder concentration: 50 nM): 0.00837 ± 0.0001 | peptide microarray binding signal ([1]; peptide modifications: H3R8me2a H3S10ph, binder concentration: 500 nM): 0.0191 ± 0.0021 | peptide microarray binding signal ([2]; peptide modifications: H3R8me2a H3S10ph, binder concentration: 10 nM): 0.0259 ± 0.0014 | peptide microarray binding signal ([2]; peptide modifications: H3R8me2a H3S10ph, binder concentration: 100 nM): 0.0521 ± 0.0085 | peptide microarray binding signal [3, 5]: 0.00508 ± 0.00076 | peptide microarray binding signal [3, 6]: 0.00525 ± 0.00042 | peptide microarray binding signal [4, 5]: 0.00298 ± 0.00042 | peptide microarray binding signal [4, 6]: 0.00288 ± 4.3e-05

B2: H3 5-17 Q T A Rme K S T G G K A P R (peptide)
chain: QTARKSTGGKAPR
peptide microarray binding signal ([1]; peptide modifications: H3R8me1, binder concentration: 50 nM): 0.00589 ± 0.00021 | peptide microarray binding signal ([1]; peptide modifications: H3R8me1, binder concentration: 500 nM): 0.00448 ± 0.00015 | peptide microarray binding signal ([2]; peptide modifications: H3R8me1, binder concentration: 10 nM): 0.0037 ± 7.9e-05 | peptide microarray binding signal ([2]; peptide modifications: H3R8me1, binder concentration: 100 nM): 0.00262 | peptide microarray binding signal [3, 7]: 0.0014 ± 0.00011 | peptide microarray binding signal [3, 8]: 0.00417 ± 0.00061 | peptide microarray binding signal [4, 7]: 0.00305 ± 0.00038 | peptide microarray binding signal [4, 8]: 0.00755 ± 0.00014

B3: H3 5-17 Q T A Rcit K S Tph G G K A P R (peptide)
chain: QTARKSTGGKAPR
peptide microarray binding signal ([1]; peptide modifications: H3R8cit H3T11ph, binder concentration: 50 nM): 0.00404 ± 0.00028 | peptide microarray binding signal ([1]; peptide modifications: H3R8cit H3T11ph, binder concentration: 500 nM): 0.0123 ± 0.0011 | peptide microarray binding signal ([2]; peptide modifications: H3R8cit H3T11ph, binder concentration: 10 nM): 0.0179 ± 0.0072 | peptide microarray binding signal ([2]; peptide modifications: H3R8cit H3T11ph, binder concentration: 100 nM): 0.0242 ± 0.0054 | peptide microarray binding signal [3, 9]: 0.00285 ± 4.3e-05 | peptide microarray binding signal [3, 10]: 0.002511 ± 2.2e-05 | peptide microarray binding signal [4, 9]: 0.00142 ± 0.00018 | peptide microarray binding signal [4, 10]: 0.00115 ± 2e-05

B4: H3 5-17 Q T A Rcit K S T G G K A P R (peptide)
chain: QTARKSTGGKAPR
peptide microarray binding signal ([1]; peptide modifications: H3R8cit, binder concentration: 50 nM): 0.0063 ± 0.00069 | peptide microarray binding signal ([1]; peptide modifications: H3R8cit, binder concentration: 500 nM): 0.00719 ± 0.0018 | peptide microarray binding signal ([2]; peptide modifications: H3R8cit, binder concentration: 10 nM): 0.0115 ± 0.0029 | peptide microarray binding signal ([2]; peptide modifications: H3R8cit, binder concentration: 100 nM): 0.00574 ± 0.00039 | peptide microarray binding signal [3, 11]: 0.00504 ± 0.0019 | peptide microarray binding signal [3, 12]: 0.0142 ± 0.0043 | peptide microarray binding signal [4, 11]: 0.00642 ± 0.0027 | peptide microarray binding signal [4, 12]: 0.00588 ± 0.00093

B5: H3 5-17 Q T A Rcit K Sph T G G K A P R (peptide)
chain: QTARKSTGGKAPR
peptide microarray binding signal ([1]; peptide modifications: H3R8cit H3S10ph, binder concentration: 50 nM): 0.00417 ± 0.00041 | peptide microarray binding signal ([1]; peptide modifications: H3R8cit H3S10ph, binder concentration: 500 nM): 0.0107 ± 0.0011 | peptide microarray binding signal ([2]; peptide modifications: H3R8cit H3S10ph, binder concentration: 10 nM): 0.00949 ± 0.0015 | peptide microarray binding signal ([2]; peptide modifications: H3R8cit H3S10ph, binder concentration: 100 nM): 0.0187 ± 0.0059 | peptide microarray binding signal [3, 13]: 0.00211 ± 0.00036 | peptide microarray binding signal [3, 14]: 0.00194 ± 0.00019 | peptide microarray binding signal [4, 13]: 0.00183 ± 0.00048 | peptide microarray binding signal [4, 14]: 0.00133 ± 7.9e-05
